Design in all cases: scale not given: direction of the effect not stated beside the values
Assay [1] has as its target Protein translocase subunit SecA (Escherichia coli (strain K12)) (UniProt P10408). The experiment in a line: Assay to Identify E. coli SecA ATPase Inhibitors. The format is functional. Particulars: 30 µM.
Assay [2] deals with T1, Ubiquitin-activating enzyme e1, putative (Leishmania donovani (strain BPK282A1)) (UniProt E9BSI1).
T1 sequence (whole entry): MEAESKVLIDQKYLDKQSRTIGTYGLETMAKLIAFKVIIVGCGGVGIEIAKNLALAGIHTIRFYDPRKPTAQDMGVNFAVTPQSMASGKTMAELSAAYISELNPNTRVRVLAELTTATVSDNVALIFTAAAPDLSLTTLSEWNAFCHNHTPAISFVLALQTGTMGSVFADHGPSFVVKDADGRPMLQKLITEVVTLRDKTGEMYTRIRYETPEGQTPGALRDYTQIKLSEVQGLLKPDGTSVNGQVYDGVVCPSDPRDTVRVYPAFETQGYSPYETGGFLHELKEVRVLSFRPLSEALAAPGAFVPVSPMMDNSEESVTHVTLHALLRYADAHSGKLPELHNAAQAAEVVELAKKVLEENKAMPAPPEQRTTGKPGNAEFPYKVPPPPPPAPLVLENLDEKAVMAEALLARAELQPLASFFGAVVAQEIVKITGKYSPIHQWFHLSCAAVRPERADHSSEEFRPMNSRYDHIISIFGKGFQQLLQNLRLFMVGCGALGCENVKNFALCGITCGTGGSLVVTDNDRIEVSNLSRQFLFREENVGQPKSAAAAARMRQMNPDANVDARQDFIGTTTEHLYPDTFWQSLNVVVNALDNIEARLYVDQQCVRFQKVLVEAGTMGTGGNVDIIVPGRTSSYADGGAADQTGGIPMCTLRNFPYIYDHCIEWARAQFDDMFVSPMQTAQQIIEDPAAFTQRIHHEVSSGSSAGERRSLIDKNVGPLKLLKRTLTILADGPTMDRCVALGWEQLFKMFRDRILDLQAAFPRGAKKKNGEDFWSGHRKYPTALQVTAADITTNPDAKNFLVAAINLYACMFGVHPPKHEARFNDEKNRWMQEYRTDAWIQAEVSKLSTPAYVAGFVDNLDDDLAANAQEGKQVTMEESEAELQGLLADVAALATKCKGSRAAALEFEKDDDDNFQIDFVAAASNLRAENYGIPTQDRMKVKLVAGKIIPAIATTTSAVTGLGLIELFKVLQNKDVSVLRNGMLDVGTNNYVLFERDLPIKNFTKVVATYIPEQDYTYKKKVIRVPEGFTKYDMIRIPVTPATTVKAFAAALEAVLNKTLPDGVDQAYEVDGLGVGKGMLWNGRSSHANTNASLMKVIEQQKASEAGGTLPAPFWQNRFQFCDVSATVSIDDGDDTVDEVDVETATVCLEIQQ
The experiment in a line: Leishmania donovani Ubiquitin Activating Enzyme (LdE1). The format is functional. Conditions: 30 µM.

The target in assay [3] is AMP-activated protein kinase, AMPK (Homo sapiens) (UniProt P54646+O43741+P54619+Q9UGJ0+Q9Y478+Q13131+Q9UGI9). Put plainly: AMP-dependent Kinase enzyme assay. An in vitro enzyme assay that detects ADP turnover that is directly proportional to AMPK activity. This uses naive AMPK that is activated during the assay with MK-8722. Type of assay: functional. Conditions: 30 µM.

For assay [4], the target named is Sialic acid-binding Ig-like lectin 9 (Homo sapiens) (UniProt Q9Y336). The experiment in a line: Hs-Siglec9 ALPHAscreen SOP 20170721. Particulars: 10 µM.
Sequence of Sialic acid-binding Ig-like lectin 9 (Homo sapiens) (Q9Y336 whole entry): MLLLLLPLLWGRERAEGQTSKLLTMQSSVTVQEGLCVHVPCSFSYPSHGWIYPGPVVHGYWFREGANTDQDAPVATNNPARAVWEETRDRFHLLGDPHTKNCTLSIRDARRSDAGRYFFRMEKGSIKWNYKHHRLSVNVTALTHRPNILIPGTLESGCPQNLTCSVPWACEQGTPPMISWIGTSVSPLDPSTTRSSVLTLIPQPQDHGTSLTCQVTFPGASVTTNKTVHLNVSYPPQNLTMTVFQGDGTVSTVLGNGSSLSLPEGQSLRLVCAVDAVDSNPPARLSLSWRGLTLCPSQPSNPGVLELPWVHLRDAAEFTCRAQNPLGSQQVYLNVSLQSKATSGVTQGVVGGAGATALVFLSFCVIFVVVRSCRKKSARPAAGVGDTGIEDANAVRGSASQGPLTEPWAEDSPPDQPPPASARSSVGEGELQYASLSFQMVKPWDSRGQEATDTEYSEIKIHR
In assay [5] the test system is Trypanosoma cruzi. Put plainly: Trypanosoma cruzi phosphomannomutase and mannose-1-phosphate guanylyltransferase assay. The format is functional. Conditions: 10 µM.
Assay [6] concerns the target T2, Arginase-2, mitochondrial (Homo sapiens) (UniProt P78540).
T2 sequence (whole entry): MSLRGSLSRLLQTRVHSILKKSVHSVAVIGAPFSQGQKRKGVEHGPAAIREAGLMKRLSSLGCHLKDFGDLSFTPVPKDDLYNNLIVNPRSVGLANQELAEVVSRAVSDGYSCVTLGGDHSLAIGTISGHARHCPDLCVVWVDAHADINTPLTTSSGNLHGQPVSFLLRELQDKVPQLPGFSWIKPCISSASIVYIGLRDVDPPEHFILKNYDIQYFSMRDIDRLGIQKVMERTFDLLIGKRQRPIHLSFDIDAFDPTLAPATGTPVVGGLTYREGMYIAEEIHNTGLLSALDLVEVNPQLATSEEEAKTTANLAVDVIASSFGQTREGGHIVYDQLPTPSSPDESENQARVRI
Put plainly: in vitro enzyme assay to detect the production of urea directly proportional to the activity of Arginase II. Further: in the data most compounds retested in dose-response had high values. The format is functional. Particulars: 33.3 µM.

Assay [7] addresses T3, Proteasome subunit beta (Trypanosoma cruzi) (UniProt O96673).
T3 sequence (whole entry): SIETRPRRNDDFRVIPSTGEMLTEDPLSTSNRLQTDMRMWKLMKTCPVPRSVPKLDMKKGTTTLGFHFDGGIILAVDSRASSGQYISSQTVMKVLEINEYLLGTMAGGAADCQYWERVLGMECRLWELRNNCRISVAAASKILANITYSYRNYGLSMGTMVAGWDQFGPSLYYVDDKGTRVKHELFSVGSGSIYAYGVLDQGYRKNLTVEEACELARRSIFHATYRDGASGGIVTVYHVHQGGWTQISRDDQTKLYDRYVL
The experiment in a line: Trypanosoma cruzi proteasome chymotrypsin-like activity (TcProtChymo) assay. Further: in the data most compounds retested in dose-response had high values. Type of assay: functional. Conditions: 9.37 µM.

The species named for assay [8] is Homo sapiens. Put plainly: To identify inhibition of the IFN signalling (Jak-Stat) pathway via expression of an eGFP reporter gene under the control of an IFN-stimulated response element (ISRE) containing MxA promoter. Conditions: 30 µM. Type of assay: functional.
For assay [9], the target named is T4, Tyrosyl-tRNA synthetase, putative (Trypanosoma cruzi (strain CL Brener)) (UniProt Q4DSP6).
T4 sequence (whole entry): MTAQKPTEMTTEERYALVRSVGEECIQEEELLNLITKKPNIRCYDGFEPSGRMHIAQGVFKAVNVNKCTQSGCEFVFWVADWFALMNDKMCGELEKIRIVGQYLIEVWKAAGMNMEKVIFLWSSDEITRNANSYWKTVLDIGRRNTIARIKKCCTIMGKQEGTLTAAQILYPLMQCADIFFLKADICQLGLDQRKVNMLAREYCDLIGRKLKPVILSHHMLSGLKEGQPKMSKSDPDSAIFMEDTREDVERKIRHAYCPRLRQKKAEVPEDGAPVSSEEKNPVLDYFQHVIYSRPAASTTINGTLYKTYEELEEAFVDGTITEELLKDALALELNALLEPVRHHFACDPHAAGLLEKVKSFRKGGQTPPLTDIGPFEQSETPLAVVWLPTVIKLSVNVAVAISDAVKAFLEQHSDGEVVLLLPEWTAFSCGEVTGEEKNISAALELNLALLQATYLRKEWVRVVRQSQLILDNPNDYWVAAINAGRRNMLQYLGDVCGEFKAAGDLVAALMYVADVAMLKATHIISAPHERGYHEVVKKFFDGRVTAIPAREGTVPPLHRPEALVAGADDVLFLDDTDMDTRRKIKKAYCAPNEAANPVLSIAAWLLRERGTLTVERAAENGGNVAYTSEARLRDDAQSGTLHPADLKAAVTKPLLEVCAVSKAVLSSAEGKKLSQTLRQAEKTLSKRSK
The experiment in a line: Trypanosoma cruzi tyrosyl tRNA synthetase (TcYRS) _High Tyrosine SOP. Further: in the data most compounds retested in dose-response had high values. Particulars: 30 µM. The format is functional.

Assay [10] concerns the target T4, Tyrosyl-tRNA synthetase, putative (Trypanosoma cruzi (strain CL Brener)). Put plainly: Trypanosoma cruzi tyrosyl tRNA synthetase (TcYRS) SOP. The format is functional. Particulars: 30 µM.
Assay [11] concerns the target Chromo domain-containing protein 1 (Saccharomyces cerevisiae (strain ATCC 204508 / S288c) (Baker's yeast)) (UniProt P32657). Put plainly: ScCHD-1 Enzyme Inhibition Assay. Further: in the data most compounds retested in dose-response had high values. Type of assay: functional. Conditions: 30 µM.

For some of these results: Measured potencies and affinities stand elsewhere.

Sequence of Protein translocase subunit SecA (Escherichia coli (strain K12)) (P10408 whole entry): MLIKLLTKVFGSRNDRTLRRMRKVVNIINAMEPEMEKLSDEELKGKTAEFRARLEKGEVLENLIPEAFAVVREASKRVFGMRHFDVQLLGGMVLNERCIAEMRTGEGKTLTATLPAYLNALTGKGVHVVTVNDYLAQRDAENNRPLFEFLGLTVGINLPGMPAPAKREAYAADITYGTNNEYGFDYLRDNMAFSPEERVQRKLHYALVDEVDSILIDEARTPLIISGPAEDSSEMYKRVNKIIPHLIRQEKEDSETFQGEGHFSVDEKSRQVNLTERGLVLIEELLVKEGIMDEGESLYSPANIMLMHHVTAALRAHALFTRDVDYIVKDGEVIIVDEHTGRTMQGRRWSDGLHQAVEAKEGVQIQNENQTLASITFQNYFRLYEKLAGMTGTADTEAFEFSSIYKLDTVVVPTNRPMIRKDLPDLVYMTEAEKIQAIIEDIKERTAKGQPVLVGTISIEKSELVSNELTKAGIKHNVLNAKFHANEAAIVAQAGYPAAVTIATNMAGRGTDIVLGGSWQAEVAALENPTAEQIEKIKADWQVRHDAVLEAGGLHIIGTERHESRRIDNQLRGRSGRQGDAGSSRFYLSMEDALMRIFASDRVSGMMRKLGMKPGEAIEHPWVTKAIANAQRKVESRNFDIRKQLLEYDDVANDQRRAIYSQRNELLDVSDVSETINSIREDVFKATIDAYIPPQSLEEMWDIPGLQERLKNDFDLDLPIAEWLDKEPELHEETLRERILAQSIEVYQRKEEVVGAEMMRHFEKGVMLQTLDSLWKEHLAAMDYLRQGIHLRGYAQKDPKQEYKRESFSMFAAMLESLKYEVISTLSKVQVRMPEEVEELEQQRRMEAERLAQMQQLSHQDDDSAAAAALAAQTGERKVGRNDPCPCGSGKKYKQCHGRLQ
Sequence of Chromo domain-containing protein 1 (Saccharomyces cerevisiae (strain ATCC 204508 / S288c) (Baker's yeast)) (P32657 whole entry, the tested form may be a part): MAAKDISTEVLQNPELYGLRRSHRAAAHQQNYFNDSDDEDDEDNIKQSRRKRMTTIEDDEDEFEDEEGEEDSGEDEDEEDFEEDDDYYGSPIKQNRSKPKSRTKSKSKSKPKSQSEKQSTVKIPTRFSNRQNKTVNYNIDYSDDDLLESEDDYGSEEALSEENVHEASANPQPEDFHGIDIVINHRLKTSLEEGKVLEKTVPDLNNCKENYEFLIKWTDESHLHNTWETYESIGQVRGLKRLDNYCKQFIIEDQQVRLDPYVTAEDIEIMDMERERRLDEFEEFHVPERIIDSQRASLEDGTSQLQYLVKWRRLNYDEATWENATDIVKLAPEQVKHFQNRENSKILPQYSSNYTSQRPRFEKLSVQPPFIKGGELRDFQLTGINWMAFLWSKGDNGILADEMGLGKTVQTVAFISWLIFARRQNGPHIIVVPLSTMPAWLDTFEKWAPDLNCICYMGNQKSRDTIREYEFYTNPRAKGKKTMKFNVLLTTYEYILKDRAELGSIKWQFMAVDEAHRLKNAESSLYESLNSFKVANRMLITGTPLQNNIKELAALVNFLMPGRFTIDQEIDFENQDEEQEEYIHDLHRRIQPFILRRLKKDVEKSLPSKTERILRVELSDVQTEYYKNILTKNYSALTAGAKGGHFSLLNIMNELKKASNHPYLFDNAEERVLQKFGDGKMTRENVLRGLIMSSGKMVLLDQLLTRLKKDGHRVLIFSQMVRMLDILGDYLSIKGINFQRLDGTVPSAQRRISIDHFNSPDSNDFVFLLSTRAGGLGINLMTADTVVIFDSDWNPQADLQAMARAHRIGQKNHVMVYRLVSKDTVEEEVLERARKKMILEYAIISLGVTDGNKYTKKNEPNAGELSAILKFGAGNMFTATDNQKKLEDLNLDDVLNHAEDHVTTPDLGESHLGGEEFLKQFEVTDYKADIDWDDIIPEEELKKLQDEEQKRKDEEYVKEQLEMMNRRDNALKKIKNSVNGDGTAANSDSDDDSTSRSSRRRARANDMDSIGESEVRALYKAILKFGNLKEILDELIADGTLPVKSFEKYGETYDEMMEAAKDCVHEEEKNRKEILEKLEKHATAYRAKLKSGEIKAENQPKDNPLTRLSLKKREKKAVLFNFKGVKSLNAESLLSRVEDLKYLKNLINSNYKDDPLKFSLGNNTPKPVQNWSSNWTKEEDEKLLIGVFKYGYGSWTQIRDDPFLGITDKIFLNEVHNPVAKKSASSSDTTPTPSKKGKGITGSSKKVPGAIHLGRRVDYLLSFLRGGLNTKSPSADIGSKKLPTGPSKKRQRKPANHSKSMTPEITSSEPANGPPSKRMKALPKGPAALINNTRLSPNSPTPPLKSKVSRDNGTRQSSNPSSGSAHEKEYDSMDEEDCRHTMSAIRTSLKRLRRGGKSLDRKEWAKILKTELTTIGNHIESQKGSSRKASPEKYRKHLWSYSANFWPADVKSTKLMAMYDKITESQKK

For the compound `CSCc1cccc(S(=O)(=O)N2CCSCC2)c1`, the Percent Effect in [1] was -2.31%; in assay [2], -1.33%; in assay [3] it was 0.956%; in assay [4], 1.81%; in assay [5] it was -4.91%; in assay [6], -4.05%. For the same compound, the Percent Effect in assay [7] was 8.87%; in assay [8], 4.39%; in assay [9], -16.9%; in assay [10] it was -2.56%; in assay [11], -9.22%.

With `O=C(c1cccc(F)c1)N1CCN2C[C@H](OCc3cccnc3)C[C@H]2C1`, the Percent Effect in [1] is -4.82%; in assay [2], 10.7%; in assay [3] it was 5.61%; in assay [4] it was 1.34%; in assay [5], -3.15%; in [6] it was 6.29%. For the same compound, the Percent Effect in [7] is 10.7%; in assay [8], 8.83%; in assay [9] it was 3.19%; in assay [10], 14.1%; in assay [11] it was -3.02%.

As to `CC(NC(N)=O)C(=O)N1CCCN(Cc2nccn2C(C)C)CC1` (stereo unspecified), the Percent Effect in assay [1] is -1.61%; in assay [2], 1.27%; in assay [3], 7.49%; in assay [4], 0.743%; in assay [5], -1.13%; in [6], -4.09%. In addition, the Percent Effect in [7] was 2.74%; in assay [8], -2.71%; in assay [9] it was 0%; in assay [10], 2.53%; in assay [11] it was -3.12%.

On to `O=C(CN(Cc1ccccc1)CC1CCOCC1)NC(=O)NC1CC1`, for which the Percent Effect in assay [1] is -9.18%; in [2], 0%; in [3], 0.0982%; in [4] it was -1.54%; in [5], -4.96%; in assay [6], -4.39%. For the same compound, the Percent Effect is 3% in assay [7]; -3.5% in assay [8]; 1.04% in [9]; -3.7% in assay [10]; 1.29% in assay [11].

On to `CC(=O)Nc1nc(C2CCN(CC(N)=O)CC2)cs1`, for which the Percent Effect in [1] is -1.36%; in [2], -6.76%; in [3], 6.42%; in assay [4], 5.54%; in assay [5], -4.35%; in [6] it was 3.48%. Also, the Percent Effect in assay [7] was -3.9%; in [8], 5.69%; in [9] it was 0%; in [10], -3.9%; in [11], 11%.

On to `CC(NC1CCN(CCS(C)(=O)=O)CC1)c1ccc(Cl)cc1` (stereo unspecified), for which the Percent Effect in [1] was -1.94%; in assay [2] it was 0%; in [3], -3.49%; in [4], 0.142%; in assay [5] it was -5.02%; in [6], -0.476%. Besides, the Percent Effect in [7] was 3.62%; in assay [8], 21.6%; in assay [9], 0.529%; in assay [10], 7.32%; in assay [11], -2.22%.

Consider `CC(=O)N1CCCN(C(=O)NCc2cc[nH]n2)CC1`, for which the Percent Effect was -8.38% in [1]; 13.2% in assay [2]; -10.6% in assay [3]; 1.18% in assay [4]; 11.1% in [5]; 1.08% in assay [6]. In addition, the Percent Effect is 14.6% in assay [7]; 1% in [8]; 11.3% in assay [9]; 23.5% in [10]; -8.49% in assay [11].

In the case of `CCc1nccn1C1CCCN(C(=O)c2cnc3ccccc3n2)C1` (stereo unspecified), the Percent Effect is -5.47% in assay [1]; 2.63% in [2]; 7.07% in assay [3]; 1.65% in assay [4]; -1.07% in assay [5]; -2.37% in [6]. Also, the Percent Effect in assay [7] was 7.77%; in assay [8], 24.6%; in [9], 7.45%; in [10] it was 10.4%; in assay [11], -2.28%.

For `Cc1cc(N2CCCN(C(=O)Cc3ccc(O)c(Cl)c3)CC2)ccn1`, the Percent Effect is -3.42% in assay [1]; 13.7% in assay [2]; -3.37% in assay [3]; 6.51% in assay [4]; 2.18% in assay [5]; 0.399% in assay [6]. Also, the Percent Effect in assay [7] was 22.2%; in [8] it was -10.9%; in assay [9] it was 8.33%; in assay [10], 18.5%; in assay [11] it was -1.79%.

Regarding `Cc1cccc(N2CC[C@@H]3CN(C(=O)c4ccco4)CCO[C@@H]3C2)n1`, the Percent Effect in assay [1] is -3.29%; in assay [2], 10.7%; in assay [3] it was 10.8%; in [4], 3.1%; in assay [5], -3.15%; in [6], 4.89%. For the same compound, the Percent Effect in [7] is 9.78%; in assay [8] it was 6.1%; in [9], 7.45%; in [10], 14.1%; in assay [11], -6.54%.

Consider `CS(=O)(=O)NC[C@]12COC[C@H]1CN(C(=O)C1CCCCC1)C2`, for which the Percent Effect in [1] is -1.23%; in assay [2], 0%; in assay [3], 2.98%; in assay [4], -0.175%; in [5], -1.47%; in [6] it was 14.3%. Also, the Percent Effect in [7] is 17.7%; in [8], -0.518%; in assay [9], -20.5%; in assay [10] it was -25.6%; in [11], 3.02%.
